# Laboratory results: PubChem BioAssay (NCATS)
# Inconclusive results are not listed. A call without a number means that no potency is given here. Values without a mark were called inactive. Activity calls are given as the source filed them. Calls follow the shape of the dose curve; as a rule, active = well fitted curve in the direction sought with a large enough effect; inconclusive = small, poorly fitted or top-dose-only effect, or another doubt; inactive = no such curve, though single readings can be large; an effect the other way counts as inactive or inconclusive.
# Experiments:
# [1] = Primary qHTS for inhibitors of nuclear receptor binding SET domain protein 2 (NSD2) in an isogenic RCH-ACV NSD2 p.E1099K mutant (9B) (AID 1645876); settings: RCH-ACV NSD2 E1099K (9B) viability, CellTiter-Glo, 72 h; series mostly up to 44.9 µM
# [2] = Primary qHTS for inhibitors of nuclear receptor binding SET domain protein 2 (NSD2) in an RCH-ACV wild type WT cells (2C) (AID 1645877); settings: RCH-ACV (leukaemia line) NSD2 WT (2C) viability, CellTiter-Glo, 72 h; series mostly up to 44.9 µM
# Also: nearly all actives have a fitted effect of over 70% in size.
# Potency is read from the fitted curve at half-maximal effect.
smiles,measurement,setting,value
CC(C)=CCC/C(C)=C/Cc1ccc(O)c(C2OC(=O)c3cc(C(=O)O)cc(O)c32)c1O (configuration not stated),Potency,[1],inactive
same,Potency,[2],inactive
COc1c(C)c(OCC(O)C(C)(C)O)cc2c1COC2=O (configuration not stated),Potency,[1],inactive
same,Potency,[2],inactive
CCc1c(C)nc2c(-c3cnn(-c4cc(CO)ccn4)c3)c[nH]n2c1=O,Potency,[1],inactive
same,Potency,[2],inactive
C[C@H]1O[C@@H](O[C@H]2CC[C@@]3(C)C(CC[C@]4(C)C3CC=C3C5CC(C)(C)CC[C@]5(C(=O)O)CC[C@]34C(=O)O)C2(C)C)[C@H](O)[C@@H](O)[C@@H]1O (some centres not stated),Potency,[1],inactive
same,Potency,[2],inactive
CC1(C)CCCC2(C)C=C(C(=O)O)C(O)CC12 (configuration not stated),Potency,[1],inactive
same,Potency,[2],inactive
CC(=O)O[C@H]1[C@@H](O)[C@H](O[C@H]2[C@@H]3C=CO[C@@H](O[C@H]4O[C@@H](CO)[C@H](O)[C@@H](O)[C@@H]4O)[C@@H]3[C@@]3(CO)O[C@@H]23)O[C@@H](C)[C@@H]1OC(=O)/C=C/c1ccccc1,Potency,[1],inactive
same,Potency,[2],inactive
C[C@@H]1O[C@@H](O[C@H]2[C@@H]3C=CO[C@@H](O[C@@H]4O[C@H](CO)[C@@H](O)[C@H](O)[C@H]4O)[C@@H]3[C@@]3(CO)O[C@@H]23)[C@H](OC(=O)/C=C/c2ccc(O)c(O)c2)[C@H](O)[C@H]1O,Potency,[1],inactive
same,Potency,[2],inactive
CC1(C(=O)O)CCCC2(C)C3=CCC4CC3(CCC12)CC4CO (configuration not stated),Potency,[1],inactive
same,Potency,[2],inactive
CC1(C)CC[C@]2(C(=O)O)CC[C@]3(C)C(=CCC4[C@@]5(C)CC[C@H](O[C@@H]6O[C@H](CO)[C@@H](O)[C@H](O)[C@H]6O[C@@H]6O[C@H](CO)[C@@H](O)[C@H](O)[C@H]6O)[C@@](C)(CO)C5CC[C@]43C)[C@@H]2C1 (some centres not stated),Potency,[1],inactive
same,Potency,[2],inactive
C=C(C(=O)O)C1CCC2(C)CCC(O)C(=C)C2C1 (configuration not stated),Potency,[1],inactive
same,Potency,[2],inactive
CN1c2ccccc2C(=O)N2CCC3c4ccccc4NC3C21 (configuration not stated),Potency,[1],2260 nM (active)
same,Potency,[2],2010 nM (active)
CC1OC(OC2C(CO)OC(OCC3OC(OC(=O)C45CCC(C)(C)CC4C4=CCC6C7(C)CCC(OC8OC(CO)C(O)C(OC9OC(CO)C(O)C(O)C9O)C8O)C(C)(C)C7CCC6(C)C4(C)CC5)C(O)C(O)C3O)C(O)C2O)C(O)C(O)C1OC1OC(CO)C(O)C(O)C1O (configuration not stated),"activity change, negative = viability loss",[1],-0.174% [at 9.23 µM]
same,"activity change, negative = cell killing",[2],-10.4% [at 9.23 µM]
CC(C)=CCC[C@](C)(O)[C@H]1CC[C@]2(C)[C@@H]1[C@H](O)CC1[C@@]3(C)CC[C@H](O)C(C)(C)C3[C@@H](O[C@@H]3O[C@H](CO)[C@@H](O)[C@H](O)[C@H]3O[C@@H]3OC[C@@H](O)[C@H](O)[C@H]3O)C[C@]12C (some centres not stated),Potency,[1],inactive
same,Potency,[2],inactive
C/C=C1\[C@H](OC2OC(COC3OC(CO)C(O)C(O)C3O)C(O)C(O)C2O)OC=C(C(=O)OC)[C@H]1CC(=O)OCCc1ccc(O)cc1 (some centres not stated),Potency,[1],inactive
same,Potency,[2],inactive
Cc1cc(Cl)ccc1COc1ccnn1-c1cc(C(=O)O)ccn1,Potency,[1],inactive
same,Potency,[2],inactive
CC(O)/C=C/C1OC(=O)CC1Nc1ccc(C(=O)O)cc1 (configuration not stated),Potency,[1],inactive
same,Potency,[2],inactive
Clc1cc2c(NC3CCCC3)nnc(-c3ccncc3)c2cc1Cl,Potency,[1],inactive
same,Potency,[2],inactive
CC(=O)OC1C(OC(=O)c2ccccc2)C2C(C)(C)CC(=O)CC2(C)C23CCC(C)(C2)C(O)CC13 (configuration not stated),Potency,[1],inactive
same,Potency,[2],inactive
CC(O)/C=C/C1C(C)C(O[C@@H]2O[C@H](CO)[C@@H](O)[C@H](O)[C@H]2O)C(O)CC1(C)C (some centres not stated),Potency,[1],inactive
same,Potency,[2],inactive
CC(=O)N[C@@H](C(=O)O[C@H]1CCC(C)(C)[C@@H]2CCC3=C(COC3=O)[C@@]12C)C(C)C,Potency,[1],inactive
same,Potency,[2],inactive
OC[C@H]1O[C@@H](OC[C@H]2O[C@@H](OC/C=C/c3ccccc3)[C@H](O)[C@@H](O)[C@@H]2O)[C@@H](O)[C@@H]1O,Potency,[1],inactive
same,Potency,[2],inactive
CCCCNc1ncc2c(-c3ccc(F)cc3)nn(CC3CCC(N)CC3)c2n1 (configuration not stated),Potency,[1],2240 nM (active)
same,Potency,[2],1620 nM (active)
COC(=O)c1ccccc1O[C@@H]1O[C@H](CO)[C@@H](O)[C@H](O)[C@H]1O[C@@H]1O[C@@H](C)[C@H](O)[C@@H](O)[C@H]1O,Potency,[1],inactive
same,Potency,[2],inactive
CO[C@H]1/C=C/C=C/C=C/C[C@H](OC(=O)[C@@H](C)NC(=O)C2CCCCC2)[C@H](C)[C@@H](O)/C(C)=C/CCc2cc(O)cc(c2)NC(=O)C1,Potency,[1],342 nM (active)
same,Potency,[2],242 nM (active)
COc1cc(O)cc(C)c1C(=O)O[C@@H]1[C@H](O)[C@@H](CO)O[C@H]1n1ccc(=O)[nH]c1=O,Potency,[1],inactive
same,Potency,[2],inactive
C[C@H](NC(=O)CCc1nc2ccccc2c(=O)[nH]1)c1ccccc1,Potency,[1],inactive
same,Potency,[2],inactive
CC(=O)OC1C(O)C2C(C)C3=CC(=O)OC3(O)CC2C2(C)CCCC(C)(CO)C12 (configuration not stated),Potency,[1],inactive
same,Potency,[2],inactive
C=C1C(O)C[C@@H]2C(C(=O)O)=CO[C@@H](O[C@@H]3O[C@H](CO)[C@@H](O)[C@H](O)[C@H]3OC(=O)c3ccc(O)cc3)[C@H]12 (some centres not stated),Potency,[1],inactive
same,Potency,[2],inactive
COC(=O)C1=CO[C@@H](O[C@@H]2O[C@H](CO)[C@@H](O)[C@H](O)[C@H]2O)[C@@H]2C(CO)=CC[C@]12O,Potency,[1],inactive
same,Potency,[2],inactive
COc1ccc(CC2C(=O)NC(C)C(=O)N(C)C3Cc4ccc(cc4)Oc4cc(ccc4OC4OC(CO)C(O)C(O)C4O)CC(C(=O)NC(C)C(=O)NC(C)C(=O)N2C)N(C)C3=O)cc1 (configuration not stated),Potency,[1],13.8 nM (active)
same,Potency,[2],9.7 nM (active)
CC12CCC(=O)C=C1C(O)CC1C2C(O)CC2(C)C1CC[C@]2(O)C(=O)CO (some centres not stated),outcome,[1],inactive [at 9.23 µM]
same,"activity change, negative = cell killing",[2],-15% [at 9.23 µM]
CC(C)c1cc(C(=O)N2CC[C@@H](NC(=O)C3CC3)C2)n[nH]1,Potency,[1],inactive
same,Potency,[2],inactive
CCC1C(=O)N(C)c2cnc(Nc3ccc(C(=O)NC4CCC(N5CCN(CC6CC6)CC5)CC4)cc3OC)nc2N1C(C)C (configuration not stated),Potency,[1],18.3 nM (active)
same,Potency,[2],25.8 nM (active)
COC(=O)C1=CO[C@@H](O[C@@H]2O[C@H](CO)[C@@H](O)[C@H](O)[C@H]2O)[C@@H]2[C@@](C)(O)[C@@H](OC(=O)/C=C/c3ccc(O)cc3)C[C@]12O,Potency,[1],inactive
same,Potency,[2],inactive
C=C1[C@@H]2CC[C@@H]3[C@@](CCC4C(C(=O)O)(C(=O)O)C[C@@H](O[C@@H]5O[C@H](CO)[C@@H](O)[C@H](O)[C@H]5OC(=O)CC(C)C)C[C@]43C)(C2)[C@H]1O (some centres not stated),Potency,[1],inactive
same,Potency,[2],inactive
OCc1ccc(O[C@@H]2O[C@H](CO)[C@@H](O)[C@H](O)[C@H]2O)cc1,Potency,[1],inactive
same,Potency,[2],inactive
O=C1NC(Cc2c[nH]c3ccccc23)C(=O)NC1Cc1cnc[nH]1 (configuration not stated),Potency,[1],inactive
same,Potency,[2],inactive
CC(C)CN(C[C@@H](O)[C@H](Cc1ccccc1)NC(=O)O[C@@H]1CO[C@H]2OCC[C@H]21)S(=O)(=O)c1ccc(N)cc1,Potency,[1],inactive
same,Potency,[2],inactive
O=C1NC(Cc2ccccc2)C(=O)N2CCCC12 (configuration not stated),Potency,[1],inactive
same,Potency,[2],inactive
C=C1CCC2C(C)(COC(C)=O)CCCC2(C)C1CCC(C)CC(=O)O (configuration not stated),Potency,[1],inactive
same,Potency,[2],inactive
C/C=C(\C)C(=O)O[C@H]1[C@@H](O[C@]2(COC(=O)CC(C)C)O[C@H](COC(=O)C(C)CC)[C@@H](OC(C)=O)[C@@H]2O)O[C@H](COC(C)=O)[C@@H](O)[C@@H]1O (some centres not stated),Potency,[1],inactive
same,Potency,[2],inactive
C[C@@H]1CC[C@]2(C(=O)O)CC[C@]3(C)C(=CCC4[C@@]5(C)CC[C@H](O)C(C)(C)C5C(O)C[C@]43C)[C@@H]2[C@]1(C)O (some centres not stated),Potency,[1],inactive
same,Potency,[2],inactive
C=C1CCC[C@]2(C)CC[C@@H](C(=C)C(=O)O)[C@H](O)[C@@H]12,Potency,[1],inactive
same,Potency,[2],inactive
N[C@@]1(C(=O)O)CC[C@H]2[C@H](C(=O)O)[C@H]21,Potency,[1],inactive
same,Potency,[2],inactive
C=C1C(=O)O[C@H](CCC)[C@H]1C(=O)O,Potency,[1],inactive
same,Potency,[2],inactive
COc1cc2c(cc1OC)CC(=O)N(CCCNC[C@H]1Cc3cc(OC)c(OC)cc31)CC2,Potency,[1],inactive
same,Potency,[2],inactive
